# Out of some 69,000 compounds screened, about 8,600 (12%) showed an effect of 50% or more. The list comes from a sample in which strong results are over-represented; it also holds similar structures and randomly drawn compounds.
# System: Plasmodium berghei
# Experiment: Screen against P. berghei liver stage (PbLuc), transformed with Luciferase, at 10uM
# Type: functional, HepG2
# Conditions: tested at 10 uM
row,Structure (SMILES),INHIBITION
1,Cn1ccc(C(=O)Nc2nccn2Cc2ccccc2Cl)cc1=O,9.91%
2,COc1ccc2c(c1)CCCN(C(C)C(=O)NC(N)=O)C2 (stereo unspecified),1.79%
3,CCCN(CCC)c1ncc(S(=O)(=O)c2cccc(C)c2)c(N)n1,6.29%
4,O=C(NCC1Cn2nnc(-c3ccccc3)c2CO1)c1ccc[nH]1 (stereo unspecified),-29%
5,N#Cc1cccc(OCCN2CCCC2C(=O)Nc2nccs2)c1 (stereo unspecified),44%
6,Cc1nccn1-c1cccc(C2CCCN(C3CCCCC3)C2)n1 (stereo unspecified),11.4%
7,COc1ccc(CNC(=O)NC2CCN(C)CC2)c(C(F)(F)F)c1,33.8%
8,CC(NCc1cnc(C2CCC2)s1)c1cccc(-n2ccnc2)c1 (stereo unspecified),29.7%
9,COc1ccnc(NC2CCN(CC(=O)N3CCCC3)CC2)n1,11.6%
10,NC(=O)C1CN(C(=O)Nc2cc(Cl)cc(Cl)c2)CCO1 (stereo unspecified),88.4%
11,CC(=O)N1CCCC(c2nnc3n2CCN(C(=O)C2CCCCC2)C3)C1 (stereo unspecified),33.39%
12,NCc1cc(NCC(c2ccccn2)N2CCOCC2)ncn1 (stereo unspecified),60.1%
13,Cc1occc1C(=O)N1CCCC(C2=Nc3ccccc3S(=O)(=O)N2)C1 (stereo unspecified),-7.679%
14,COCC(=O)N1CC(c2ccnc(Nc3cc(C(F)(F)F)ccn3)n2)C1,-12.3%
15,CNC(=O)C(C)(C)NC(=O)c1cc(COc2ccccc2OC)[nH]n1,63.7%
16,c1cnc(N2CCO[C@H]3CN(Cc4ccsc4)C[C@H]32)nc1,42.7%
17,C[C@H](NC(=O)C1CCCC1)c1nc2cc(-c3ccc(F)cc3)ncn2n1,58.1%
18,Cc1noc(C)c1CN1CC[C@H]2OCC[C@@]2(C(=O)N2CCCO2)C1,37.5%
19,CC[C@@]1(O)CCN(Cc2cc(C3CCCCC3)no2)C[C@H]1O,56.6%
20,CNC(=O)c1cnc(C=Cc2cc(OC)c3c(c2)OCCO3)s1,41.4%
21,CS(=O)(=O)c1ccc(NC(=O)CSC(F)(F)F)cn1,39.8%
22,CC(C)c1nnc2n1CCN(C(C(N)=O)c1ccc(F)cc1)C2 (stereo unspecified),20%
23,Cc1csc([C@H]2C[C@@H]3CCN(Cc4cc(C)on4)C[C@H]3O2)n1,64.7%
24,CCc1c(C)nc(C2CCCN2C(=O)c2cc(C)no2)nc1O (stereo unspecified),30.4%
25,COc1ccc(C(C)=O)cc1CN1CCn2cccc2C1C (stereo unspecified),58.5%
26,CN1CCN([C@H]2CCN(C(=O)c3cc(Cl)cn3C)C[C@H]2CCCO)CC1,64.3%

row,Structure (SMILES),INHIBITION
1,Cc1ccc(-c2nc(CCNC(=O)NCC(C)(C)C(N)=O)co2)cc1,27.6%
2,Cc1nc(CN2CCO[C@@H]3CC(COc4ccccn4)C[C@H]32)cs1 (stereo partly specified),31.5%
3,Cn1cncc1C(=O)N1C[C@@H]2CCN(c3cnccn3)C[C@@H]2C1,56.6%
4,Cn1c(NCC(O)c2ccc(F)cc2)c(C#N)c(=O)n(C)c1=O (stereo unspecified),-60.8%
5,CSCC[C@H](NC(C)=O)c1nc(CC(C)C)n[nH]1,-24.7%
6,Cc1nc(C2CCCN(C(=O)c3cc(Cl)c[nH]3)C2)sc1C (stereo unspecified),40.9%
7,CN(C)C(CNC(=O)c1nc(N2CCCC2)ncc1Cl)c1ccco1 (stereo unspecified),26%
8,Cc1ccc(CN2C[C@@H]3[C@@H](C(=O)NCC4CC4)CCS(=O)(=O)[C@@H]3C2)cc1,-21.1%
9,CC(=O)c1cccc(NC(=O)NCCCc2nc(C(C)C)no2)c1,-34.8%
10,CNc1nc2c(s1)C(c1cc(Cl)ccc1F)CC(=O)N2 (stereo unspecified),35.8%
11,Cc1nn(C)cc1CN1C[C@H]2CC[C@@H](C1)N(Cc1c(C)noc1C)C2=O,-4.4%
12,Cc1cccc(=O)n1CCC(=O)N1CCC2(CC1)OCCCC2O (stereo unspecified),24.2%
13,c1ccc(-c2nnc(C3CCCN(CC4CCCCC4)C3)o2)nc1 (stereo unspecified),7.52%
14,CN(C)CC(=O)N1CCO[C@@H]2CC(COCc3ccncc3)C[C@H]21 (stereo partly specified),11.3%
15,O=c1ccc2c(n1CC1CC1)CCC(NCc1cccs1)C2 (stereo unspecified),92.8%
16,Cn1c(CN2CCOC(CCc3ccncn3)C2)nc2ccccc21 (stereo unspecified),38.8%
17,Cc1ccncc1NC(=O)C1CSc2ncc(C)c(=O)n2C1 (stereo unspecified),43.8%
18,OC(CN1CCN(Cc2ccc(F)cc2)CC1)C1CC1 (stereo unspecified),-0.113%
19,COc1cccc2c1N(CC(=O)Nc1ccc(Cl)cn1)CCC2,33.1%
20,CC(O)C1CCN(C(=O)CCOc2ccccc2F)CC1 (stereo unspecified),-17.8%
21,Cc1cc(N(C)C)nc(C2(C)CCCN2CC(N)=O)n1 (stereo unspecified),18.8%
22,COc1cc2c(cc1CNC(=O)Cc1cc(C)[nH]n1)OC(C)C2 (stereo unspecified),46.6%
23,O=C(NCCO)c1sc2ncccc2c1C1CN(C2CCCC2)CCO1 (stereo unspecified),-10.4%
24,CN1C(=O)C2(CCN(S(C)(=O)=O)CC2)c2cc(F)ccc21,17.7%
25,CC(NC(=O)N1CCN(c2nccs2)CC1)c1nncn1C (stereo unspecified),-15.5%
